Compounds with a hit are over-represented: about 6.9% of the library has one in this group of screens.
JMJD2A Tudor inh: inhibitors of human JMJD2A Tudor domain | O75164 | AlphaScreen JMJD2A-Tudor / H3K4me3 peptide binding | Potency, µM (doses to about 114 µM), for inactives: at the highest dose activity change, negative = inhibition, actives largely listed as inhibitors | 390,000 compounds, 4.4% hits | AID 504339; further: on the % scale 0 is the no-effect control and ±100 the full control effect; nearly all actives have a fitted effect of over 50% in size
HP1b chromo inh: HP1-beta chromodomain-methylated histone interaction inhibition; Potency, µM (highest dose often 114 µM), for the others: at the top dose activity change, negative = inhibition, hits mostly inhibitors; AlphaScreen HP1-beta / biotin-H3K9me3 peptide binding; 390,000 compounds, 0.56% hits; AID 540317; further: nearly all actives have a fitted effect of over 70% in size
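AlphaScreen: HP1-beta (50 nM) preformed 30 min with biotin-H3(1-18)K9me3 peptide (50 nM) in PBS pH 7.4, 0.01% Tween-20. Compound added for 30 min at RT, then streptavidin donor/nickel chelate acceptor beads (10 ug/mL) for 30 min.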
BAZ2B inh: blocks human BAZ2B; Q9UIF8; AID 504333; AlphaScreen BAZ2B-H3K14Ac peptide displacement; 360,000 compounds, 4.4% hits; Potency, µM (doses to about 114 µM), for inactives: at the top dose activity change, negative = inhibition, usual class: inhibitors; further: on the % scale 0 is the no-effect control and ±100 the full control effect; nearly all actives have a fitted effect of over 60% in size
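AlphaScreen displacement: compounds (up to 110uM) incubated 30 min at room temperature with a preformed 50 nM BAZ2B/50 nM biotinylated H3K14Ac peptide complex in PBS pH 7.4 with Tween-20. Donor and acceptor beads at 10 ug/mL final added, 20 min light-protected before reading.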
VDR inh: vitamin D3 receptor (human) inhibition | Potency, µM, inactives show max response, negative = inhibition, most hits filed as inhibitors | 400,000 compounds, 0.93% hits | P11473 | AID 504847 | VDR-SRC2-3 peptide fluorescence polarization, 2 h; further: on the % scale 0 is the no-effect control and ±100 the full control effect
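Fluorescence polarization assay measuring small-molecule disruption of VDR binding to the coregulator peptide SRC2-3. Compounds were pin-transferred (23 nl) into the reagent mix and incubated 2 h at room temperature before reading.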
PLK1 PBD inh: blocks phosphopeptide binding to human PLK1 polo-box domain | Plk1 PBD binding of FITC phosphopeptide, fluorescence polarization | P53350 | AID 720504 | Potency, µM, without a hit: max response, negative = inhibition, actives largely listed as inhibitors | 360,000 compounds, 2.8% hits; further: series mostly up to about 57 µM; on the % scale 0 is the no-effect control and ±100 the full control effect; nearly all actives have a fitted effect of over 65% in size
Target sequence (P53350 whole entry, looked up, the tested form may be a part): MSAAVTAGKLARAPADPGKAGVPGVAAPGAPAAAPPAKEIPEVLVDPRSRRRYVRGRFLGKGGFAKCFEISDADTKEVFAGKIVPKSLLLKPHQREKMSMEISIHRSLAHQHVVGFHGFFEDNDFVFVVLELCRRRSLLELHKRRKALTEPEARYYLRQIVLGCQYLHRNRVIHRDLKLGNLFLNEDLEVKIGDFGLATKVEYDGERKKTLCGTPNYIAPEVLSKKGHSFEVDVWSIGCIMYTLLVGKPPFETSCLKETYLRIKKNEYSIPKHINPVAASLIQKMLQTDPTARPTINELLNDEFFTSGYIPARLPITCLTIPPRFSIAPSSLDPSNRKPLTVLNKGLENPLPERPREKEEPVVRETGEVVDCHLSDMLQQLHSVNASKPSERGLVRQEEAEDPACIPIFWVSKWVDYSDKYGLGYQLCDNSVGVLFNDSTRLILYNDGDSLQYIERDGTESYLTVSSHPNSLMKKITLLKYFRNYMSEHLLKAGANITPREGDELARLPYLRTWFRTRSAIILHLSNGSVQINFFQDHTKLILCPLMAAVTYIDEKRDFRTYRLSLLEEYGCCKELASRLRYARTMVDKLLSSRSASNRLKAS
L3MBTL1 block: inhibitors of human L3MBTL1. AlphaScreen L3MBTL1–H3K9me1 peptide binding. Potency, µM (doses to about 57.1 µM), for the others: at the top dose activity, negative = inhibition, most hits filed as inhibitors. AID 485360. Q9Y468. 230,000 compounds, 0.66% hits; further: on the % scale 0 is the no-effect control and ±100 the full control effect; nearly all actives have a fitted effect of over 60% in size
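AlphaScreen proximity signal between nickel-chelate acceptor and streptavidin donor beads (final 10 ug/mL) reports binding of 50 nM L3MBTL1 to 75 nM biotin-H3 K9me1 peptide; complex incubated with compounds 30 min at room temperature; cefsulodin titration as control.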
An asterisk follows results filed as active; u = inconclusive; x = no result given; ! = not confirmed by another sample; [ ] = remark or other dose. The call rests on the fitted dose curve; in most records, active means well fitted curve in the direction sought with a large enough effect; inconclusive means small, poorly fitted or top-dose-only effect, or another doubt; inactive means no such curve, though single readings can be large; an effect the other way counts as inactive or inconclusive. Potency means the concentration at half of the fitted maximal effect.

SMILES	JMJD2A Tudor inh	HP1b chromo inh	BAZ2B inh	VDR inh	PLK1 PBD inh	L3MBTL1 block
CCOc1ccc(NC(=O)Cc2ccccc2)c([N+](=O)[O-])c1	-19%[57.1 µM]	3%	u	-13%	-17%	5µM*
N=c1c2c(ncn1Cc1ccco1)Oc1cc(O)ccc1C2c1ccccc1 (centres undefined)	-16%	42%	-21%	-17%	-25%	-3%
CC(NC(=O)/C(C#N)=C/c1ccc(OCC(=O)O)cc1)c1ccccc1 (centres undefined)	-13%	25%	5%[57.1 µM]	-33%	-9%	-10%
COc1cc(/C=N/NC(=O)c2cccc3ccccc23)cc(OC)c1OC	-22%	3%	7%	-15%	30µM*	x
Clc1ccc(C(CCN2CCCC2)Cc2ccccc2)cc1 (centres undefined)	4µM*	u	50µM*	5%	-1%	x
O=C(Nc1cccc(F)c1)C1CCCN(c2cnccn2)C1 (centres undefined)	-2%	10%[57 µM]	u	-4%	1%	x
Cc1c(C(=O)OCC(C)C)[nH]c2c1C(=O)CC(c1ccco1)C2 (centres undefined)	u	18%	50µM*	-14%	-10%	u
O=C(NCCCn1ccnc1)Nc1cccc(Cl)c1	45µM*	32%	25µM*	5%	-2%	u
CC(C)c1ccc(NC(=O)C2Cc3ccccc3N2C(=O)c2ccccc2)cc1 (centres undefined)	4%	31%	-6%	-4%	x	x
Cc1ccccc1CNC(=O)CN1C(=O)C2CCCCN2c2ccc(C(=O)N3CCCC3)cc21 (centres undefined)	-23%	13%[57 µM]	-6%	2%	x	x
O=C(Nc1cccc2cccnc12)c1ccc2sc([C@@H]3O[C@H](CO)[C@H](O)[C@H](O)[C@H]3O)nc2c1	x	x	x	x	2%	x
Cc1nn(-c2nnc(NC3CCCCC3)nn2)c(C)c1Br	45µM*	u	14µM*	2%	-3%	u
COC(=O)c1ccccc1NC(=O)CSc1nc2ccsc2c(=O)n1CCCCC(=O)O	x	x	x	x	-13%	x
C#CCOCCOCCOCCNc1nc(N2CCOCC2)nc(N2CCN(C(=O)[C@H](CCCCN)n3cc([C@@H](N)C(C)CC)nn3)CC2)n1 (some centres undefined)	-11%	36%	-37%	-7%	3%	1%
CCN(Cc1ccccc1)C(=O)CCS(=O)(=O)c1cc2c(cc1Cl)NC(=O)CO2	-4%	50%	4%	-12%	-22%	3%
COc1cccc(Nc2ncc3nc(-c4cc(F)cc(F)c4)c(=O)n(C4CC4)c3n2)c1	x	x	x	1%	x	x
CCc1nnc(NS(=O)(=O)c2ccc(NC(=O)/C=C/c3ccccc3Cl)cc2)s1	-13%	17%	u	-4%	u	-12%
CC1(C2CC2)NC(=O)N(CC(=O)N2CCN(c3ccc(F)cc3)CC2)C1=O (centres undefined)	-9%	39%	-2%	4%	1%	0%
CCNC(=S)N(CCc1c(C)[nH]c2ccc(Cl)cc12)Cc1ccco1	-30%	-10%	x	24%	-15%	x
CCOC(=O)Cn1nc(-c2ccccc2)nc1-c1ccccc1	5.6µM*	73%	6%	2%	-22%	1%
Cc1ccc(/C=N/n2c(-c3cccs3)n[nH]c2=S)cc1	50µM*	5%	-26%	2%	u	-4%
O=C(O)c1ccccc1CC(CCc1ccccc1)C(=O)O (centres undefined)	10µM*	-9%[57 µM]	x	-16%	-18%	x
Cc1ccc2nnnc(-c3ccccc3)c2c1	-16%	17%	-23%	-6%	1%	-3%
COc1ccc(N2C(S)=C(C#N)C(=O)NC2c2ccc(OC)c(OC)c2)cc1 (centres undefined)	-16%	47%	-13%	40µM*	-28%	-4%
CN(C(=O)Cn1cnc2onc(-c3ccc(F)cc3)c2c1=O)c1ccccc1Cl	-21%	-2%	10%[57.1 µM]	12%	x	x
SMILES	JMJD2A Tudor inh	HP1b chromo inh	BAZ2B inh	VDR inh	PLK1 PBD inh	L3MBTL1 block
COc1ccc(C2NC(=O)C(C#N)=C(S)N2c2ccc(C)cc2)cc1OC (centres undefined)	-21%	11%	-31%	32µM*	u	0%
Cc1cc(=O)n(C)c(=O)n1CCCCCN1CCCC1	2.5µM*	u	50µM*	2%	-5%	28µM*
CC(SCc1cc(=O)n2c([nH]c3ccccc32)c1C#N)C(=O)O (centres undefined)	u	u	x	79µM*	13µM*	x
COc1cccc(-c2nn(C)c3sc(C(=O)NCc4ccc(C)o4)cc23)c1	50µM*	-34%	u	u	u	x
CCN(CC)C(C)C#CCC(c1ccccc1)c1ccccc1 (centres undefined)	x	x	-26%	x	x	x
CC1=NN(c2ccccc2)C(=O)/C1=C/c1ccc[nH]1	16µM*	16µM*	11µM*	6%	-7%	u
COc1cc(C=C2C(=O)c3ccccc3C2=O)cc(OC)c1	-14%	29%	-15%	u	1.1µM*	x
COc1cccc(NC(=O)N2CCCCCC2)c1	-9%	49%	-2%	7%	-5%	x
CCc1ccc(Cn2c(CNS(=O)(=O)c3ccc(F)c(Cl)c3)nc3cccnc32)cc1	-12%	13%[57 µM]	-1%	6%	x	x
Cc1ccc(-c2nnc(NC(=O)c3ccco3)o2)c(C)c1	-14%	19%	u	-7%	-10%	-11%
COc1cc(OC)c2c(-c3ccccc3)cc(=O)oc2c1C(CCN1CCOCC1)c1ccc(N(C)C)cc1 (centres undefined)	14µM*	18µM*	x	-2%	-19%	u
O=C1CN(c2ccccc2)C(=S)N1C(=O)c1ccccc1	-22%	0%	5%	-28%	27µM*	3%
CC1=C(C(=O)OCC(C)C)C(c2ccc(Br)s2)NC(=O)N1 (centres undefined)	-6%	38%	-7%	-17%	0%	-1%
CN(C(=O)c1cc2nc(-c3ccc4c(c3)OCO4)cc(C(F)(F)F)n2n1)c1ccc(OC(F)(F)F)cc1	10%	55%	6%	-21%	x	x
COc1ccc(-c2[nH]c(-c3ccc(C(=O)O)cc3)nc2-c2ccccc2)cc1	u	19%	79µM*	2%	-9%	0%
